The panel holds about 79,000 compounds, 15% with a hit somewhere; the sample as a whole holds those more often. The source made the active and inactive calls. Cut-off read from the data, not from the text of the source: active = growth inhibition above about 70%; inactive = the rest. Where a SMILES comes first, the peptide text is derived from it. The star is where a group is joined. Cbz = O=C(OCc1ccccc1)*
How the values were obtained:
[1] = NCI Yeast Anticancer Drug Screen. Data for the rad50 strain (AID 155);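 note: 0% = growth of vehicle-only cultures of the same strain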; settings: S. cerevisiae rad50 strain growth inhibition; at 50.0 µM; active compounds read high
Method in brief: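 A DNA repair-deficient yeast mutant serves as the test organism; compound-induced growth inhibition is calculated against vehicle-treated cells.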

[2] = NCI Yeast Anticancer Drug Screen. Data for the mec2-1 strain (AID 157); settings: S. cerevisiae mec2-1 strain, at 50.0 µM, active compounds read high
Method in brief: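 Yeast mec2-1 mutant treated with compound. Readout: growth inhibition vs vehicle controls.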

[3] = NCI Yeast Anticancer Drug Screen. Data for the sgs1 mgt1 strain (AID 161);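 note: 0% = growth of cultures given vehicle only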; settings: S. cerevisiae sgs1 mgt1 strain, at 50.0 µM, active compounds read high
Method in brief: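 Genetically altered yeast, compound exposure, growth inhibition relative to vehicle.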

[4] = NCI Yeast Anticancer Drug Screen. Data for the cln2 rad14 strain (AID 165);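 note: 0% = growth equal to vehicle treated cultures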; settings: S. cerevisiae cln2 rad14 strain, at 50.0 µM, active compounds read high
Method in brief: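 cln2 rad14 yeast strain; compound exposure; growth inhibition read vs vehicle controls.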

[5] = NCI Yeast Anticancer Drug Screen. Data for the bub3 strain (AID 167); settings: S. cerevisiae bub3 mutant strain, at 50.0 µM, active compounds read high
Method in brief: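 Inhibition values come from growth of compound-treated mutant yeast normalised to vehicle-treated controls.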

[6] = NCI Yeast Anticancer Drug Screen. Data for the mlh1 rad18 strain (AID 175); settings: S. cerevisiae mlh1 rad18 strain growth inhibition; at 50.0 µM; active compounds read high
Method in brief: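 Yeast w/ defined DNA-repair lesions; compound exposure; growth vs vehicle controls → % inhibition.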

Measured: growth inhibition

C=CCNC(=O)C(=O)NCC=C
inactive: [1] 3.65% | [2] -16.2% | [3] -11.2% | [4] -24.6% | [5] -8.25% | [6] 2.1%

CCN(CC)C1=Nc2ccccc2N(c2ccccc2)C(=S)C1
inactive: [1] 46.9% | [2] 25.5% | [3] 30.1% | [4] 13.9% | [5] 36.2% | [6] 51.2%

O=c1c2cc(-c3ccccc3)sc2nc2n1N=C(c1ccccc1)CS2
inactive: [1] -1.35% | [2] -2.7% | [3] -12.9% | [4] 21.3% | [5] -2.85% | [6] -18.6%

Cc1n[nH]c(=O)n1-n1cccc1
inactive: [1] -10.1% | [2] -5.35% | [3] -35.5% | [4] 7.1% | [5] -37.2% | [6] 2.55%

COC(=O)[C@@H]1[C@H]2C[C@@H]3c4[nH]c5ccccc5c4CCN3C[C@@H]2CC[C@@H]1O
inactive: [1] 1.5% | [2] -9.55% | [3] 13.9% | [4] 2.15% | [5] 5.45% | [6] 1.25%

C=C1C(=O)O[C@@H]2C(=O)[C@@H](C)[C@@H]3C=CC(=O)[C@@]3(C)[C@@H](OC(=O)/C(C)=C\C)[C@H]12
inactive: [1] -2.4% | [2] -14.3% | [3] 8.8% | [4] 10.7% | [5] 7.4% | [6] 27.1%

COc1cc2cc(c1Cl)NC(=O)/C=C/[C@]1(C)O[C@H]1[C@H](C)[C@@H]1C[C@@](O)(NC(=O)O1)[C@H](OC)C=C/C=C(\C)C2
inactive: [1] 20.2% | [2] 4.55% | [3] 12.1% | [4] 22.1% | [5] 20.5% | [6] 21.4%

CCC1(C)CCC(C)(CC)c2cc(C)ccc21 (configuration not stated)
inactive: [1] 9.9% | [2] 9.15% | [3] -6.95% | [4] -16.8% | [5] 8.4% | [6] 25.9%

O=c1c2cc3ccccc3cc2c(=O)n2n1CC(O)C(Br)C2 (configuration not stated)
inactive: [1] 64.7% | [2] 20.9% | [3] 36.5% | [4] -28.6% | [5] -3.2% | [6] 17.7%

NC(=O)NC(=O)c1ccco1
inactive: [1] 52.7% | [2] -1.55% | [3] 28.9% | [4] 17.1% | [5] -1.3% | [6] 16%

CCOC(=O)/C(Cc1cnc2ccccc2n1)=N\O
inactive: [1] -1% | [2] -4.4% | [3] -8.95% | [4] -52.5% | [5] 5.7% | [6] -24.9%

CCN(CC)C(=O)Cc1c(C(=O)N(CC)CC)c(=O)nc2sccn12
inactive: [1] -27.2% | [2] -15.8% | [3] -30.8% | [4] -23.3% | [5] -25% | [6] -43.6%

COc1ccc(OCOCOc2ccc(OC)cc2)cc1
inactive: [1] -8.05% | [2] 9.5% | [3] 12.2% | [4] -285% | [5] 42.9% | [6] -27.8%

Cc1[nH]c(=O)[nH]c(=O)c1/C=C/C(=O)NC(CO)CS(=O)CS(C)=O (configuration not stated)
inactive: [1] 3.85% | [2] -11.2% | [3] 9.75% | [4] 13.1% | [5] 5.6% | [6] -10.4%

C=CCOC(=O)Nc1cc(Cl)ccc1C
inactive: [1] 3.9% | [2] 1.2% | [3] -8.5% | [4] -9.25% | [5] -1.55% | [6] -9.8%

O=C1CN(CN2CCOCC2)C(=O)CN1CN1CCOCC1
inactive: [1] 39.3% | [2] 19.1% | [3] 44% | [4] 18.6% | [5] 36.2% | [6] 32.9%

CC(=O)CC(=O)NCc1ccccc1
inactive: [1] 10.7% | [2] -15.9% | [3] 25% | [4] 17.2% | [5] 1.55% | [6] 5.15%

CC(=O)CCn1c(=S)sc2ccccc21
inactive: [1] -6.3% | [2] 30.2% | [3] 59.5% | [4] 12.2% | [5] 29.7% | [6] -28.6%

COC(=O)c1ccc(NCc2cc(O)ccc2O)cc1O
active: [1] 88.5% | [2] 90.5% | [3] 83.7% | [5] 84.8% | [6] 91.5%
inactive: [4] 67.7%

O=C1CCCc2cc3c(cc21)CC1(Cc2ccccc2C1)C3
inactive: [1] -12.2% | [2] -27.8% | [3] 9.4% | [4] -6.4% | [5] 36.9% | [6] -14.7%

Cc1cc2nc(C(O)C(O)C(O)C(O)c3nc4cc(C)c(C)cc4[nH]3)[nH]c2cc1C (configuration not stated)
inactive: [1] 18.9% | [2] 3.35% | [3] -9.2% | [4] -1.2% | [5] -8.65% | [6] -0.85%

Nc1ccc(Br)cc1C(=O)O
inactive: [1] 4.2% | [2] -1.15% | [3] -17.4% | [4] -3.2% | [5] 23.6% | [6] -3.3%

Cc1ccc(S(=O)(=O)Oc2c(Cl)c(Cl)c(Cl)c(Cl)c2Cl)cc1
inactive: [1] -9.5% | [2] -10.1% | [3] 2.2% | [4] -15.3% | [5] 9.5% | [6] 5%

CCOc1ccccc1N(CCN(C)C)C(=O)C(c1ccccc1)c1ccccc1
inactive: [1] 20.9% | [2] -18.7% | [3] 1.05% | [4] -7.7% | [5] 25.6% | [6] 31.8%

O=[N+]([O-])c1cccc(C2=NOC3CCCC23)c1 (configuration not stated)
inactive: [1] 17.6% | [2] -7.6% | [3] 15.2% | [4] 13.8% | [5] -8.3% | [6] 16.9%

CCCc1c(C(=O)OCC)[nH]c(C(=O)CCC(=O)c2[nH]c(C(=O)OCC)c(CCC)c2C(=O)OCC)c1C(=O)OCC
inactive: [1] 20.2% | [2] -13.5% | [3] -10.9% | [4] -19.4% | [5] -15.7% | [6] 2.35%

COc1cc2c(c3c1c(=S)c1ccccc1n3C)C=CC(C)(C)O2
active: [3] 86.2% | [5] 82.7% | [6] 78.1%
inactive: [1] 59.5% | [2] 18.9% | [4] 27.1%

ClCCCOCc1ccccc1
inactive: [1] 8.2% | [2] -13.2% | [3] 3.65% | [4] 16.4% | [5] 11.9% | [6] 6.3%

COc1ccc(C(=O)CC(C#N)c2ccc(OC)cc2)cc1 (configuration not stated)
inactive: [1] -6.5% | [2] 3.25% | [3] 0.55% | [4] -21.2% | [5] -4.75% | [6] -1.35%

O=C(CCl)N1CCC(CC2(c3cc4ccccc4[nH]3)OCCO2)CC1
inactive: [1] -0.95% | [2] 15.2% | [3] 29.9% | [4] -5.05% | [5] 10.1% | [6] 1.15%

CC(=O)OC1CC(=O)OC(C)(C)C2CC(=O)C3(C)C(CCC4(C)C(c5ccoc5)OC(=O)C5OC543)C12C (configuration not stated)
inactive: [1] 20.5% | [2] -18.3% | [3] 11.1% | [4] 2.85% | [5] -6.55% | [6] 21.1%

CC(C)CNC(=S)N/N=C/C=C/c1ccc(C(C)C)cc1
inactive: [1] -18.2% | [2] -12.7% | [3] 20.3% | [4] -16.1% | [5] 53.9% | [6] 0.35%

CCCCCCCCCCCC(=O)Nc1ccc(NC(C)=O)cc1
inactive: [1] 8.25% | [2] 25.1% | [3] 22.6% | [4] -14% | [5] 24.9% | [6] 23.9%

COc1ccc2c3c(c(C(=O)O)oc13)CCC2
inactive: [1] 3.85% | [2] -3.05% | [3] -3.8% | [4] -5.8% | [5] -15.3% | [6] 16.8%

[N-]=[N+]=Nc1ccccc1C(=O)N1C(=O)c2ccccc2C(=O)N(C(=O)c2ccccc2N=[N+]=[N-])c2ccccc21
inactive: [1] 1.35% | [2] 7.9% | [3] 0.8% | [4] 0.35% | [5] 11.9% | [6] -6.4%

C[N+](C)(C)C(Cc1c[nH]c(=S)[nH]1)C(=O)O (configuration not stated)
inactive: [1] -14.9% | [2] -44.4% | [3] -31.1% | [4] 9.45% | [5] -8.4% | [6] -20.4%

CCOC(=O)CCC(NC(=O)C(CCC(=O)O)NC(=O)OCc1ccccc1)C(=O)OCC (stereo not drawn) (Cbz-Glu-Glu(OEt)-OEt; configuration not given here)
inactive: [1] 26.4% | [2] -6.25% | [3] -1.85% | [4] -13.4% | [5] 0.05% | [6] 0.05%

CN(N=O)C(N)=NC(=O)c1ccccc1
inactive: [1] 11.4% | [2] 10% | [3] 20.9% | [4] -20.6% | [5] -16.1% | [6] -35.3%

CC(c1ccccc1)C(C)(C#N)c1ccccc1 (configuration not stated)
inactive: [1] 2.8% | [2] 23.1% | [3] 15.8% | [4] 33.5% | [5] 10.5% | [6] 40.4%

CCN(CC)CCOC(=O)OCCN(CC)CC
inactive: [1] -13.5% | [2] -12.1% | [3] -7.3% | [4] 4.45% | [5] 17.9% | [6] -38.8%

Cc1c(-c2nnc(-c3ccccc3)o2)c(=O)n(-c2ccccc2)n1C
inactive: [1] -7.3% | [2] -6.6% | [3] -30.2% | [4] -27.1% | [5] -26.1% | [6] -21.6%

COc1ccc(N2C(=O)C3C=CC(n4[nH]c(=O)n(Cc5ccccc5)c4=O)CC3C2=O)cc1 (configuration not stated)
inactive: [1] 6.6% | [2] 1.8% | [3] -0.9% | [4] -20.9% | [5] 8.4% | [6] -25.6%

Reference: PubChem BioAssay (NCI)
